# Among all 220,000 compounds or so, about 530 (0.24%) were called active. The full list was thinned out, with actives kept by preference. Potency and affinity values are given separately. A number with no mark means an inactive call. No stated cut-off is given here; in the data, active means inhibition above about 13%; inconclusive means no clear call, values can overlap the other calls; inactive means below that.
# Target: Bifunctional protein GlmU (Mycobacterium tuberculosis (strain ATCC 25618 / H37Rv)) (UniProt P9WMN3)
# Sequence (P9WMN3 whole entry, looked up): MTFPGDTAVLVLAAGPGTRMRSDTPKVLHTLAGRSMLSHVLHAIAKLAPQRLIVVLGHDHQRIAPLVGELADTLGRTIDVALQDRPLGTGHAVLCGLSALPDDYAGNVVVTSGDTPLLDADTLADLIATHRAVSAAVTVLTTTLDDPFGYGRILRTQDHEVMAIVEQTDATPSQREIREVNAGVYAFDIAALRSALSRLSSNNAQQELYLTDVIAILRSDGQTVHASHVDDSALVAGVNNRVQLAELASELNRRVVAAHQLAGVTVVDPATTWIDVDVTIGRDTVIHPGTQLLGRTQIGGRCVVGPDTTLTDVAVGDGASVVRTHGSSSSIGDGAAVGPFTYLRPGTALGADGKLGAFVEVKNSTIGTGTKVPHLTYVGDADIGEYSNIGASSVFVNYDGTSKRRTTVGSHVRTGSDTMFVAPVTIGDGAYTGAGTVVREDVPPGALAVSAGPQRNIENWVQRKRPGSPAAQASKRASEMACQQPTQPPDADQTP
# Assay: inhibition of mycobacterial GlmU enzyme – biochemical, glucosamine-1-phosphate acetyltransferase (AID 1376);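 further: 0% = complete reaction with vehicle and 100% = reaction without substrate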
# Settings: M. tuberculosis GlmU acetyltransferase enzyme assay; stronger effect = higher value;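 tested at 30 µM in the primary screen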
row,SMILES,inhibition
1,CN1CCN(c2nc3ccccc3c(=O)n2-c2ccccc2)CC1,2.07%
2,CCN1CCN(C(=O)C23CCC(C)(C(=O)C2Br)C3(C)C)CC1 (stereo not given),5.77%
3,COc1ccc(N2C(=O)CC(N(C)CCc3ccc(OC)c(OC)c3)C2=O)cc1 (stereo not given),-4.91%
4,Cc1ccccc1OCc1nc(C#N)c(N2CCCC2)o1,-2.21%
5,O=C(O)/C=C/c1ccc([N+](=O)[O-])o1,-1.44%
6,CCc1ccc(N2CCN(C(=O)N3CCOCC3)CC2)cc1,-4.7%
7,COc1cc(/C=C(\C#N)c2nc3ccc(C)cc3[nH]2)c([N+](=O)[O-])cc1OC,2.93%
8,O=C(c1coc(=O)c(Br)c1)N1CCCc2ccccc21,-0.3%
9,CCC(=NC(C)c1ccccc1)c1c(O)n(C)c(=O)n(C)c1=O (stereo not given),-3.09%
10,COc1cccc(C2C3=C(Nc4[nH]n(-c5ccccc5)c(=O)c42)c2ccccc2C3=O)c1 (stereo not given),-1.89%
11,Cn1nc(-c2ccccc2)c(CN2CCN(c3ncccn3)CC2)c1Cl,-1.97%
12,CC(=O)NNC(=O)c1cc2sccc2s1,0.49%
13,CCOc1cccc(CNCc2ccc(C(=O)O)cc2)c1,-1.27%
14,O=C(Cc1ccccc1[N+](=O)[O-])NCc1ccc2c(c1)OCO2,14% (active)
15,COc1cc(/C=C2\CC/C(=C\c3cc(OC)c(O)c(OC)c3)C2=O)cc(OC)c1O,14.3% (active)
16,COC(=O)c1ccccc1NC(=O)Nc1cccc(C)n1,1.31%
17,CCOC(=O)c1cnc(SCC#N)nc1N,0.91%
18,CC(=O)Nc1ccc(/C(C)=N/NC(=O)c2ccncc2)cc1,1.93%
19,O=c1[nH][nH]cc1C=Nc1ccccc1O,-0.91%
20,C=CCOC(=O)C1=C(C)N(C)C(=O)NC1c1cc2c(cc1Br)OCO2 (stereo not given),0%

row,SMILES,inhibition
1,O=C(Nc1ccccc1F)C1CCN(C(=O)Cc2ccccc2)CC1,15% (active)
2,CCC(C)(C(=O)NC1CCCCC1)N(C(=O)c1ccccn1)c1ccccc1 (stereo not given),2.61%
3,COc1ccc(C(Nc2ccc(S(=O)(=O)NCC3CCCO3)cc2)C(=O)NC(C)(C)C)cc1OC (stereo not given),-2.66%
4,N#CC12CCCCC1CC1CCCCC1(C#N)N2CCO (stereo not given),0.23%
5,COc1ccc(C(=O)NC(Oc2ccccc2)C(Cl)(Cl)Cl)cc1 (stereo not given),46.8% (active)
6,COc1ccc(C(C(=O)NC2CCCC2)N(CC2CCCO2)C(=O)Cn2nnc(-c3ccc(C)o3)n2)cc1 (stereo not given),0.08%
7,O/C(=C\Sc1nnc(Cc2ccccc2)o1)c1ccc(Br)cc1,9.57%
8,Cc1ccc(C(=O)N/N=C\c2ccc(-c3ccc(Cl)c(Cl)c3)o2)cn1,-1.63%
9,COc1ccc(CN2C(=O)NC(=O)/C(=C/c3ccc([N+](=O)[O-])s3)C2=O)cc1,6.92%
10,O=c1/c(=C\c2cc([N+](=O)[O-])cc([N+](=O)[O-])c2O)sc2nc3ccccc3n12,33.8% (active)
11,O=C1NN(c2ccccc2)C(=O)/C1=C\c1ccc(-c2cc([N+](=O)[O-])ccc2O)o1,9.4%
12,COc1ccc(NC2(C#N)CCCCC2)cc1,-1.99%
13,COc1ccc(NCN2C(=O)CCC2=O)cc1,13.4% (active)
14,O=C1NC(=S)S/C1=C\c1coc2ccccc2c1=O,5.72%
15,CN(c1ccccc1)S(=O)(=O)c1ccc(NC(=S)NC(=O)c2ccccc2)cc1,0.7%
16,Cc1ccc(CN2C(=O)N/C(=C/c3ccc(-c4ccc(C(=O)O)cc4)o3)C2=O)cc1,4.7%
17,CCC(OC(=O)CC1Sc2ccccc2NC1=O)C(=O)NCC1CCCO1 (stereo not given),-4.76%
18,COc1ccc(-n2c3c(cc(C(=O)N4CCC(C)CC4)c2=O)C(=O)CC(C)(C)C3)cc1,0.29%
19,CSC1=NSC2=NC(=O)/C(=C/c3coc4ccc(O)cc4c3=O)C(=N)N12,21.3% (active)
20,Cc1[nH]n(-c2ccccc2)c(=O)c1CCO,-5.63%

row,SMILES,inhibition
1,CNS(=O)(=O)c1cccc(C(=O)OCC(=O)Nc2ccc(N3CCCCC3)cc2)c1,-3.94%
2,CCN(CC)c1ccc(/C=N/N2CCN(Cc3cccc4ccccc34)CC2)c(O)c1,-0.67%
3,CSCC[C@H](NC(=O)OC(C)(C)C)C(=O)N/N=C/c1ccc2nccnc2c1,-6.4%
4,Cc1cccc(NC(=O)CN2C(=O)S/C(=C\c3ccc(-c4cccc(C(=O)O)c4C)o3)C2=O)c1,5.54%
5,O=C(NC12CC3CC(CC(C3)C1)C2)c1ccccc1,-3.83%
6,CCOC(=O)NC(NCc1ccccc1)(C(F)(F)F)C(F)(F)F,-2.58%
7,CCCc1c(C)c(C#N)c2nc3ccccc3n2c1NCCCN1CCOCC1,11.7%
8,c1ccc2oc(NC3=NCN(C4CCCCC4)CN3)nc2c1,0.06%
9,CC12CCC(C(=O)NC(c3ccccc3)c3ccccc3)(OC1=O)C2(C)C (stereo not given),13.4% (active)
10,Nc1nonc1C(=O)N/N=C/c1ccc(-c2ccc(Cl)c(C(=O)O)c2)o1,5.31%
11,Cc1cccc(/C(N)=N/OC(=O)CCc2ccccc2)c1,3.83%
12,CN1C(=O)NC(=O)/C(=C/c2ccc(C(=O)O)cc2)C1=O,2.77%
13,Cc1cccc(-c2nc3c(c(SCC(=O)N(C)C)n2)CCCC3)c1,-3.93%
14,CCOC(=O)C1=C(C)NC(=O)NC1c1c(C)nn(-c2ccccc2)c1Cl (stereo not given),15.1% (active)
15,Cc1nn(CCCC(=O)Nc2sc3c(c2C#N)CCC3)c(C)c1[N+](=O)[O-],-0.77%
16,COC(=O)C1C(=O)c2c(C)noc2CC1(C)C (stereo not given),7.63%
17,Cc1ccc(-n2ncc3c(=O)[nH]c(SC(C)C)nc32)cc1,-6.03%
18,Cc1nn(-c2ccccc2)c(Cl)c1/C=N/Nc1ccc(Cl)c(C(=O)O)c1,-0.65%
19,COc1cccc2sc(NNC(=O)C3COc4ccccc4O3)nc12 (stereo not given),6.49%
20,O=C(N1CCN(Cc2ccc3c(c2)OCO3)CC1)C12CC3CC(CC(C3)C1)C2,3.26%

# From PubChem BioAssay AID1376 (SRMLSC, 2008)
